Reference: PubChem BioAssay (NCI)
The panel holds about 83,000 compounds, 20% with a hit somewhere; the sample as a whole holds those more often.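 Cell lines were cultured in 96-well plates, exposed to a single compound concentration, and assessed for percent growth 48 hours later.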 Calls of active or inactive are those of the source. How the source made its calls: active means growth percent below 10; inactive means the rest.

Columns and labels:
Assay in all cases: NCI-60 one-dose screen, 48 h (100 = growth as untreated, 0 = no growth, -100 = all killed)
Settings in all cases: 10 µM unless noted
NCI-H23 lung = tested on: NCI-H23 lung
NCI-H322M lung = tested on: NCI-H322M lung
HOP-62 NSCLC = tested on: HOP-62 NSCLC
NCI-H460 lung = tested on: NCI-H460 lung
HOP-92 NSCLC = tested on: HOP-92 NSCLC
NCI-H522 lung = tested on: NCI-H522 lung
A549/ATCC NSCLC = tested on: A549/ATCC NSCLC
786-0 renal = tested on: 786-0 renal
DU-145 prostate = tested on: DU-145 prostate
K-562 leukemia = tested on: K-562 leukemia
MALME-3M melanoma = tested on: MALME-3M melanoma
MDA-MB-231 breast = tested on: MDA-MB-231 breast
RXF 393 renal = tested on: RXF 393 renal
SF-268 CNS = tested on: SF-268 CNS
SF-295 CNS = tested on: SF-295 CNS
SF-539 CNS = tested on: SF-539 CNS
UACC-257 melanoma = tested on: UACC-257 melanoma
M14 melanoma = tested on: M14 melanoma
HCT-15 colon = tested on: HCT-15 colon

Measured: growth

NCCNc1nc2ccccc2c2c(=O)c3cc(F)cc(Cl)c3sc12
active: NCI-H322M lung -27.1% | HOP-62 NSCLC -51.7% | NCI-H460 lung -90% | NCI-H522 lung -44.8% | A549/ATCC NSCLC -72.9% | 786-0 renal -90.4% | DU-145 prostate -92.6% | K-562 leukemia -62.7% | MDA-MB-231 breast -79.2% | SF-268 CNS -42.4% | M14 melanoma -76.6% | HCT-15 colon -83.4%
inactive: NCI-H23 lung 75.4% | HOP-92 NSCLC 40.8% | MALME-3M melanoma 89.6% | RXF 393 renal 67% | SF-295 CNS 98.2% | SF-539 CNS 58.6% | UACC-257 melanoma 103%

O=C(/C=C/c1ccc(Cl)cc1)c1ccc(Nc2nc(NCCO)nc(N3CCOCC3)n2)cc1
inactive: NCI-H23 lung 94.8% | NCI-H322M lung 90.8% | HOP-62 NSCLC 89.6% | NCI-H460 lung 98.1% | HOP-92 NSCLC 98.6% | NCI-H522 lung 87.2% | A549/ATCC NSCLC 68% | 786-0 renal 90.6% | DU-145 prostate 92.9% | K-562 leukemia 44.5% | MALME-3M melanoma 99.5% | MDA-MB-231 breast 84.3% | RXF 393 renal 71.3% | SF-268 CNS 82% | SF-295 CNS 94.5% | SF-539 CNS 90.4% | UACC-257 melanoma 101% | M14 melanoma 105% | HCT-15 colon 44.8%

Cc1ccccc1CNC(=O)C1CN(c2ccc(Cl)cc2)N(c2ccc(Cl)cc2)C1=O (stereo unspecified)
inactive: NCI-H23 lung 90.6% | NCI-H322M lung 89.1% | HOP-62 NSCLC 83.2% | NCI-H460 lung 91.4% | HOP-92 NSCLC 96.9% | NCI-H522 lung 68.5% | A549/ATCC NSCLC 64.4% | 786-0 renal 96.7% | DU-145 prostate 99.7% | K-562 leukemia 51.6% | MALME-3M melanoma 91.1% | MDA-MB-231 breast 84.6% | RXF 393 renal 91.6% | SF-268 CNS 83.7% | SF-295 CNS 90.1% | SF-539 CNS 98.7% | UACC-257 melanoma 78.6% | M14 melanoma 90.1% | HCT-15 colon 78.8%

Cn1c(/C=C(\C#N)c2ccccc2)nc2c(N3CCOCC3)nc(Cl)nc21
active: HOP-92 NSCLC -75.6% | NCI-H522 lung -57.5% | 786-0 renal -71.4% | DU-145 prostate -72.4% | K-562 leukemia -13.8% | MALME-3M melanoma -51.2% | MDA-MB-231 breast -80.3% | RXF 393 renal -86.3% | SF-268 CNS -66.2% | SF-539 CNS -88% | UACC-257 melanoma -61.5% | M14 melanoma -62.5% | HCT-15 colon -66.8%
inactive: NCI-H23 lung 17.5% | NCI-H322M lung 65.9% | HOP-62 NSCLC 38% | NCI-H460 lung 18.1% | A549/ATCC NSCLC 30.4% | SF-295 CNS 85.1%
